Shown are actives, neighbours in structure and some others; about 3.5% of the full set was active somewhere.
FBW7 activator: activators of human E3 ligase FBW7; normalized activity (activation), % at 26.1 µM; AlphaScreen FBW7–phospho-cyclin E peptide binding, activator screen; 650,000 compounds, 0.13% hits; AID 1259310; in the data active = normalized activity above about 1.9%;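 note: purified mutant Fbw7 with reduced substrate affinity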
GPR151 activ: human GPR151 activation | Q8TDV0 | PathHunter beta-arrestin GPR151 cells, luminescence | activation, % at 11.2 µM | 650,000 compounds, 1% hits; in the data active = activation above about 4.9%
Target sequence (Q8TDV0 whole entry, looked up): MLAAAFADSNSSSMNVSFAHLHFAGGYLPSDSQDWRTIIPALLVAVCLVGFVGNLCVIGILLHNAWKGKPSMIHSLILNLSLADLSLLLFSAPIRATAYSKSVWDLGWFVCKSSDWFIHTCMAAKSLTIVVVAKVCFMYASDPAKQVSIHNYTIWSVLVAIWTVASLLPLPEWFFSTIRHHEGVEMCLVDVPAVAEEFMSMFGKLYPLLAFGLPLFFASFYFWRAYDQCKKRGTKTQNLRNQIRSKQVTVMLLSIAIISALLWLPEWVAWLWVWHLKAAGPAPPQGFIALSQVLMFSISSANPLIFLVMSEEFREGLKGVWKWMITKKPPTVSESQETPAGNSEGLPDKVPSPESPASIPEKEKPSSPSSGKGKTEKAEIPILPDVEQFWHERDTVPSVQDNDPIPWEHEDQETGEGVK
TEAD-YAP inh: TEAD-YAP interaction inhibition. HEK-TIYL cells, TEAD-Gal4/YAP UAS-luciferase luminescence. inhibition, % at 9.12 µM. 640,000 compounds, 1.4% hits; in the data active = inhibition above about 32%
MITF primary: human MITF inhibition, primary screen | O75030 | AlphaScreen MITF homodimerization, bead proximity signal | inhibition, % at 2.6 µM | 650,000 compounds, 0.91% hits; in the data active = inhibition above about 50%
Numbers stand for hits; - = inactive.

SMILES	FBW7 activator	GPR151 activ	TEAD-YAP inh	MITF primary
CC(=O)OCCCNC(=O)/C(=C/c1ccccc1)NC(=O)c1ccco1	-	-	-	-
O=C(Nc1ccc2oc(-c3ccccc3Cl)nc2c1)c1cc([N+](=O)[O-])ccc1Cl	-	-	-	-
CC(C)(C)OC(=O)N1CCCC(c2ccnc3cc(C(C)(C)C)nn23)C1 (stereo unspecified)	2.1	-	-	-
COc1cc(C(=O)O)c(-n2c(C)ccc2C)cc1OC	-	-	-	71.7
OC(CN1C2=NCCN2c2ccccc21)c1ccc2c(c1)OCO2 (stereo unspecified)	-	-	55	-
COCCCNC(=O)COc1ccc(Cl)c(C)c1	-	-	-	-
CC(=O)c1c(C)[nH]c(C(=O)OCC(=O)Nc2cccc(Cl)c2)c1C	-	-	44	-
CCOc1ccccc1-c1cc(C(=O)N/N=C(/C)c2ccc(OC)c(OC)c2)[nH]n1	-	-	40	-
CC(=O)Nc1ccc(/C=c2\s/c(=C(/C#N)C(N)=O)n(-c3cc(C)ccc3C)c2=O)cc1	-	-	-	-
CC[C@H](C)[C@H]1C(=O)Nc2cc(S(C)(=O)=O)ccc2N1C(=O)CC(C)C	-	-	-	-
CC1(C)CC(=O)C2=C(C1)Nc1ccccc1NC2c1ccc2c(c1)OCO2 (stereo unspecified)	-	-	-	-
CCOc1ccc(S(=O)(=O)N2CCN(c3ccc(C(C)=O)cc3)CC2)c2cccnc12	-	-	-	-
Cc1ccc(-c2cccc3cnc(Nc4ccc5c(c4)OCO5)nc23)cn1	-	-	32.8	-
O=C(NNc1nc2ccccc2s1)Nc1ccccc1	-	-	-	-
COc1ccccc1N1CCN(c2ccc(-c3ccccc3)nn2)CC1	-	-	87.9	-
O=C1NC(c2cccc(Br)c2)Nc2ccccc21 (stereo unspecified)	-	-	49	-
CC[C@H]1CN2CCc3cc(OC)c(OC)cc3C2C[C@@H]1CC1NCCc2cc(OC)c(OC)cc21 (stereo partly specified)	-	-	95	-
CN1CCN(C(c2ccc(N(C)C)cc2)c2nnnn2C2CCCC2)CC1 (stereo unspecified)	-	-	51.2	-
CC(=O)Nc1cccc(Nc2nc3ccccc3n3nnnc23)c1	-	-	-	-
O=C(Nc1ccc2[nH]ncc2c1)c1ccc(OC2CCOCC2)nc1	-	-	48	-
CCOc1cc(C=O)c(Cl)cc1O	-	-	-	-
Cc1ccc2c(c1)C1(C(=O)N2)C(C#N)=C(N)OC2=C1C(=O)CC(C)(C)C2 (stereo unspecified)	-	-	-	-
CN1/C(=C\C(=O)CSCc2ccco2)C(C)(C)c2ccccc21	-	-	-	-
COc1cccc(C=Nc2cnn(C)c2C(N)=O)c1O	3.6	-	-	-
CC1(C2CCN(C(=O)Cc3ccsc3)CC2)NC(=O)N(C2Cc3ccccc3C2)C1=O (stereo unspecified)	-	-	-	-
SMILES	FBW7 activator	GPR151 activ	TEAD-YAP inh	MITF primary
CCOC(=O)c1ccc(N2NC(=O)/C(=C/c3ccc([N+](=O)[O-])o3)C2=O)cc1	-	-	-	66
COc1cc(OC)c(/C=N/N2CCN(Cc3cccc4ccccc34)CC2)c(OC)c1	-	-	-	-
CC(=O)Oc1cc2c([N+](=O)[O-])c(C)oc2c2ccccc12	-	-	-	-
Nc1ccc(C(=O)Nc2nc3cc4sc(NC(=O)c5ccc(N)cc5)nc4cc3s2)cc1	6.7	-	-	-
c1cc(-c2ccnc(Nc3ccc(-n4cnc(-c5ccncc5)n4)cc3)n2)cc(N2CCOCC2)c1	-	-	-	-
CC(=O)OC1c2cc(C)ccc2NC(c2ccccc2)C1(C)C (stereo unspecified)	-	-	63.1	-
O=C1CCCN1CCCNc1nc(-c2cccs2)nc2c1ncn2-c1ccsc1	-	-	54.8	-
COc1cccnc1-c1ncn(-c2ccc(Nc3nccc(-c4cc(F)cc(N5CCOCC5)c4)n3)cc2)n1	-	-	82.6	-
COC(=O)c1ccc(Nc2cc(C)nc3ccc(Cl)cc23)cc1	-	-	49	-
COc1ccc(NC(=S)Nc2cccc([N+](=O)[O-])c2)cc1	-	-	-	-
Cc1cccc(NC(=O)c2nc(S(C)(=O)=O)ncc2Cl)c1	-	-	-	-
Cc1ccc(C)c(CSc2nc3[nH]ncc3c(=O)[nH]2)c1	-	-	37	-
COc1ccc(NC(=O)CN2C(=O)C(C)Oc3ccc(C)cc32)cc1 (stereo unspecified)	-	-	-	-
Cc1ccc(-n2c(SCc3ccccc3C)nc3c(sc(=S)n3-c3cc(C)ccc3F)c2=O)cc1	-	-	-	-
Nc1ccc(OCc2ccccc2Cl)cc1	-	-	72.4	-
Cc1cc(NC(=O)Cc2ccccc2)ccc1-c1cc2ccccc2oc1=O	-	-	54	-
N#Cc1c2c(c(Cl)n3c1nc1ccccc13)CCC2	1.9	-	-	-
CCOC(=O)N1CCc2c(sc(NC(=O)CCc3ccccc3)c2C#N)C1	-	-	54.3	-
Cc1cccc(C2C3=C(CC(C)(C)CC3=O)Nc3c2c(=O)n(C)c(=O)n3C)c1 (stereo unspecified)	-	-	-	-
CC(=O)C1=C(C)NC(=O)NC1/C=C\c1ccccc1 (stereo unspecified)	-	-	-	-
Nc1ccc(-c2cnc3c(Nc4ccc5[nH]ccc5c4)nccn23)cc1	-	-	69	-
N=c1sc2c(n1CC(=O)c1ccc(Cl)cc1)CCCC2	-	-	37	-
CCCOc1cccc(C(=O)Nc2ccc3nn(-c4ccc(C)c(C)c4)nc3c2)c1	-	-	-	-
CCN1CC(CN(C)C(=O)CCc2nnc(C3(c4ccc(Cl)cc4)CCC3)o2)CC1=O (stereo unspecified)	-	-	-	-
Cc1ccc(-c2ccc3c(c2)CC(CNC(=O)Cc2nc(-c4ccccc4)n[nH]2)O3)nc1 (stereo unspecified)	-	-	-	-
SMILES	FBW7 activator	GPR151 activ	TEAD-YAP inh	MITF primary
Cc1cnc(Nc2ccncc2)nc1Nc1ccccc1	-	-	49	-
O=c1c2cccc3c2c(nn1CCN1CCCCC1)-c1ccccc1-3	-	-	80	-
CC(=O)C(C(C)=O)C1=C(Cl)C(=O)C(=O)c2ccccc21	-	-	84	-
Cc1ccc(/C(O)=C2\C(=O)C(=O)N(c3nc4ccccc4s3)C2c2ccc3c(c2)OCO3)cc1 (stereo unspecified)	-	-	-	-
O=C1NC(=S)S/C1=C\c1ccc(O)c(O)c1	-	-	-	54.6
COc1ccc(C(=O)Cn2ccsc2=N)cc1	-	-	-	-
COc1ccc(O)c(/C=N/NC(=O)/C(=C\c2cccs2)NC(=O)c2ccccc2)c1	-	-	58.3	-
CC1=C(C(=O)NC2CCCc3c2cnn3-c2ccc(F)cc2F)OCCO1 (stereo unspecified)	-	-	-	-
Cc1ccc(C)n1-c1ccc(-c2nnc(-c3ccc(-n4c(C)ccc4C)cc3)o2)cc1	-	-	-	-
COc1ccc(-c2nnc(Sc3ccc([N+](=O)[O-])cn3)n2-c2ccccc2)cc1OC	-	-	55	-
CC(C)n1c(/C=N/Nc2nc3ccccc3[nH]2)nc2ccccc21	-	-	36.8	-
COC(=O)c1nnn(-c2nonc2N)c1CN1CCC(C)CC1	-	-	-	-
Cn1nc(C(C)(C)C)cc1C(=O)NCc1ccc2c(c1)CCO2	-	-	42	-
CCOc1ccc2nc(Nc3nc(CSc4nc5ccccc5s4)cc(=O)[nH]3)nc(C)c2c1	-	-	-	-
